# TPT1 inh = C. albicans TPT1 enzyme inhibition | recombinant caTPT1, FP RNA substrate dephosphorylation | inhibition, % at 5 µM | 300,000 tested, 0.81% active;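 active = inhibition above the mean of all tested compounds plus 3 SD, set per screening campaign, cut at about 24% in these data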;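 also: plate controls were DMSO alone for no effect and ferristatin control at 100 nM for full effect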
# Platelet DG rel = platelet dense granule release activity | human platelet-rich plasma, SFLLRN dense granule ATP release, luminescence | inhibition, %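 (compounds screened at 7.5 µM in platelet-rich plasma)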 | 300,000 tested, 0.22% active | AID 1663;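 active = mean replicate score, as percent of positive control, at or above 50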
# WT yeast gro inh = growth inhibition of WT yeast, mitochondrial fusion screen | inhibition, % at 10 µM | 190,000 tested, 2.1% active | mitochondrial fusion phenotypic screen, WT strain; in the data active = inhibition above about 58%; tested in S. cerevisiae
# Rtt109 HAT inh = inhibitors of Candida albicans Rtt109/Vps75 histone acetyltransferase. inhibition, % at 34.9 µM. 330,000 tested, 0.16% active. Q5AAJ8. AID 540336. purified Rtt109/Vps75, ThioGlo CoA-SH fluorescence, 4 h;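 active = inhibition of at least 50% in every replicate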
# Target sequence (Q5AAJ8 whole entry, looked up): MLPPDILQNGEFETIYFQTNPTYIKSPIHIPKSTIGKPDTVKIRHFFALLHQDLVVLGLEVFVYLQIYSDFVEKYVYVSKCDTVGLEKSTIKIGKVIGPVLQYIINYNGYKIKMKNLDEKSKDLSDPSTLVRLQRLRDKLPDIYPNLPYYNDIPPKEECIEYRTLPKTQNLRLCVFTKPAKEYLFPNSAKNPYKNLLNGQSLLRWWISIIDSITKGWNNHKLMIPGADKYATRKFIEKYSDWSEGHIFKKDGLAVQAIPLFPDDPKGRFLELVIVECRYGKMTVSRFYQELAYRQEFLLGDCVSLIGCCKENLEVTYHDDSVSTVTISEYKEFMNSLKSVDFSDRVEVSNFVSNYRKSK
# PHOSPHO1 inh = blocks human PHOSPHO1 phosphatase activity. recombinant PHOSPHO1, absorbance phosphatase assay. AID 1565. 290,000 tested, 1.1% active. inhibition, % at 13.3 µM; in the data active = inhibition above about 60%
# Target sequence (Q8TCT1 whole entry, looked up): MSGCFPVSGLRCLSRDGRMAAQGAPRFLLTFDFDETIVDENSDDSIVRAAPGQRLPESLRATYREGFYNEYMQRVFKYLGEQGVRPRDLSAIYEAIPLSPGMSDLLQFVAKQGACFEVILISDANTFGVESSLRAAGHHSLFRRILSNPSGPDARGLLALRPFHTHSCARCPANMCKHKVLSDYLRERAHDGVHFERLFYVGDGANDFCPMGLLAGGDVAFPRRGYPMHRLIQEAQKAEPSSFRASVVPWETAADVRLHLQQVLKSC
# SKKanGAS inh = inhibitors of SKKanGAS S. pyogenes growth in kanamycin (SK-promoter or general growth effect); BacTiter-Glo, 6 h; inhibition, % at 7.5 µM; 300,000 tested, 1.3% active;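 active = mean replicate score, as percent of positive control median, at least 50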;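 also: strain carries kanamycin resistance gene driven by streptokinase promoter and grows in 40 µg/ml kanamycin; loss of luminescence reflects streptokinase promoter inhibition or plain growth inhibition; 0% = median of DMSO wells and 100% = positive control at its reference dose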
# TPT1 inh confirm = TPT1 (C. albicans) inhibition, confirmation | shares compounds with TPT1 inh | recombinant caTPT1, fluorescence polarization, RNase T1 coupled | inhibition, % at 5 µM | 2,400 tested, 74% active | AID 2149;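 active = inhibition above the primary screen limit, the mean inhibition of all tested compounds plus 3 SD, cut at about 25% in these data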
# RNase T1 counter = counter-screen for TPT1 inhibitors: inhibitors of Aspergillus oryzae RNase T1. shares compounds with TPT1 inh. RNase T1 cleavage, fluorescence polarization, 1536-well. inhibition, % at 5 µM. 2,400 tested, 83% active. AID 2153;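 active = inhibition above the solvent-only control well mean plus 3 SD, limit set per screening run, cut at about 23% in these data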;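 also: plate controls were DMSO wells with enzyme for no effect and wells without RNase T1 for full effect; inhibitors block cleavage so intact labeled substrate keeps polarization high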
# The depositor's hits bear a star; . = not tested or not shown. Most compounds without a hit are left out; they make up all but 3.9% or so of the library.
SMILES,TPT1 inh,Platelet DG rel,WT yeast gro inh,Rtt109 HAT inh,PHOSPHO1 inh,SKKanGAS inh,TPT1 inh confirm,RNase T1 counter
CN(CCC#N)c1ccc(/C=C(\C#N)c2ccccn2)cc1,25*,32,10,11,-6,-4,-67,-52
COc1ccccc1/C=C/C=C1N=C(/C=C/c2ccc(Cl)cc2)OC/1=O,40*,3,4,-1,1,47,124*,124*
CCOC(=O)C1CCN(C(=O)C2CCN(S(=O)(=O)c3cccc4nsnc34)CC2)CC1,-1,-2,.,-7,24,2,.,.
Cc1ccccc1Nc1nc(N)nc(COC(=O)[C@@H](NC(=O)c2c(F)cccc2F)C(C)C)n1,1,-17,.,4,.,-15,.,.
CN(/N=C/c1cc(Br)cc(Br)c1O)c1cccc(C(F)(F)F)n1,-2,-1,.,15,13,70*,.,.
O=c1[nH]c2ccccc2nc1/C=C(\O)c1cccs1,71*,-1,4,-3,28,1,117*,114*
COc1ccc(-c2csc(N3CCN(C(=O)c4ccco4)CC3)n2)cc1,-1,1,13,-2,33,-7,.,.
CCC1C/C(=C\c2cc(OC)c(OC)cc2OC)C(=O)/C(=C/c2cc(OC)c(OC)cc2OC)C1 (centres undefined),64*,10,.,.,26,38,88*,97*
O=C1/C(=C\c2ccccc2)CCC/C1=C/c1ccccc1,.,.,.,-14,.,.,.,.
C=CCOC(=O)C1=C(C)OC(N)=C(C#N)C1c1ccoc1 (centres undefined),62*,-9,-4,9,-17,-2,59*,74*
O=C(O)c1ccccc1-c1ccc(/C=C/c2cc(C(F)(F)F)[nH]c(=O)n2)o1,.,-1,-11,2,-64,-22,.,.
O=C(CCN1C(=O)/C(=C/c2cccs2)SC1=S)Nc1ccccn1,33*,6,-2,-14,-8,7,31*,42*
COc1cccc(CCC2C(=O)CCCC2=O)c1,.,.,.,4,.,.,.,.
COc1cc(OC)nc(Oc2ccccc2C(=O)Oc2cccc(C)c2)n1,-1,2,60*,-8,55,-1,.,.
Cc1cccc(/C=N/c2sc3c(c2C#N)CCN(Cc2ccccc2)C3)c1O,58*,5,-20,-1,2,4,56*,69*
Cc1ccc(-c2ccc(/C=N/n3cnnc3)o2)cc1Cl,62*,2,27,-3,-10,-8,2,5
CCSc1nc2c(c(=O)[nH]c(=O)n2C)n1CC(O)COc1ccccc1C (centres undefined),2,2,-12,6,4,-15,.,.
Nc1ccc2c(c1)C/C(=C/c1ccco1)C2=O,26*,3,5,-27,5,11,-3,10
O=C1Nc2ccc(Br)cc2C12NNc1ccccc1O2 (centres undefined),83*,-4,88*,-1,7,20,105*,110*
Cc1cc(C(=O)N2CCN(C/C=C/c3ccccc3)CC2)cs1,4,-3,11,0,0,-1,.,.
CCOc1cc(CNCc2ccccn2)cc(Cl)c1OC,-2,6,-3,10,41,8,.,.
O=C1/C(=C/c2ccc(O)cc2)SC(=S)N1CC1CCCO1 (centres undefined),75*,-4,.,16,56,5,81*,83*
COC(=O)Cc1cc(C)cc2c(=O)cc(-c3ccoc3)oc12,34*,12,.,.,.,9,53*,66*
CCCN1C(=O)/C(=C/c2c(NCCCOC(C)C)nc3c(C)cccn3c2=O)SC1=S,121*,5,-5,-12,30,-5,116*,129*
O=C(CN1C(=O)C(=O)N(C2CCCC2)C1=O)Nc1ccc(Cl)cc1C(F)(F)F,.,.,.,-2,.,.,.,.
SMILES,TPT1 inh,Platelet DG rel,WT yeast gro inh,Rtt109 HAT inh,PHOSPHO1 inh,SKKanGAS inh,TPT1 inh confirm,RNase T1 counter
Oc1ccc(N=Nc2ccc3c(c2)OCCO3)c(O)c1,3,41,.,1,34,-4,.,.
CCC(CC)NC(=O)COn1nnc2ccc(S(=O)(=O)N3CCOCC3)cc21,-4,1,.,0,.,-6,.,.
CC(CC1C(C#N)=C(N)SC(N)=C1C#N)c1ccccc1 (centres undefined),60*,.,-3,19,37,3,29*,38*
O=c1[nH]c2ccccc2nc1/C=C/c1ccc(F)cc1,57*,2,3,-2,50,21,74*,83*
NC(=O)N/N=C/c1sc(=O)n(-c2ccccc2)c1Cl,39*,3,.,-2,32,6,47*,66*
COc1ccc(C2=NN(c3nc(-c4ccc(CNC(C)=O)cc4)cs3)C(c3ccco3)C2)cc1 (centres undefined),31*,2,.,4,16,19,11,16
NS(=O)(=O)c1cc(C(=O)NC2CCSc3ccccc32)ccc1Cl (centres undefined),54*,-2,.,12,16,23,67*,3
CC(C)c1ccccc1OCC(=O)Nc1ccccc1C(=O)N1CCOCC1,-1,9,.,-3,33,8,.,.
O=C(CCN1C(=O)/C(=C/c2cccs2)SC1=S)Nc1ccc(C(=O)O)cc1,31*,8,.,29,31,22,29*,39*
CCOC(=O)c1c(C)oc2c1c(CN1CCN(C(=O)OCC)CC1)c(O)c1ccccc12,-3,-3,31,0,19,5,.,.
CC(C)CCn1c(SCC(=O)NC2CCS(=O)(=O)C2)nc2cc(Cl)ccc2c1=O (centres undefined),-3,7,.,-5,.,-1,.,.
CC(C)NC(=O)N(C)C[C@H]1Oc2c(NC(=O)C3CCCCC3)cccc2C(=O)N([C@H](C)CO)C[C@@H]1C,.,.,.,0,.,.,.,.
C=CCn1ccc(=NC=C(C#N)C#N)c2ccccc21,31*,-16,.,2,15,-3,45*,57*
CC1=Nc2ccccc2/C1=C\c1nc(-c2ccc(F)cc2)oc1O,93*,11,9,0,11,81*,96*,102*
CC(=O)Nc1ccc(NC(=O)CSc2nccn2Cc2ccccc2)cc1,3,10,11,4,31,-3,.,.
CC1CC(C)CN(C(=O)c2cccc(N3C(=O)c4ccccc4C3=O)c2)C1 (centres undefined),.,.,.,3,.,.,.,.
NC(=O)c1ccc[n+](CC(=O)c2ccc(Br)cc2)c1,1,-4,5,10,0,-6,.,.
Nc1c(C(=O)O)sc2nc(-c3ccc(F)cc3)cc(-c3ccccc3)c12,29*,2,.,-8,-35,9,13,22*
CC(Sc1ccccc1)C(=O)NNC(=O)c1ccncc1 (centres undefined),-1,-7,.,49,.,7,.,.

# Bioassay records (PubChem BioAssay)
